Compounds without any hit were thinned out: in the full panel of roughly 83,000, 20% have a hit.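 Treatment: one concentration, 48 hours, 96-well format. Scoring: percent growth, with anything below 10 considered active.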 The source made the active and inactive calls.
Key:
Experiment in all cases: NCI-60 one-dose screen, 48 h (100 = growth as untreated, 0 = no growth, -100 = all killed)
Settings in all cases: 10 µM unless noted
SK-MEL-2 melanoma = system: SK-MEL-2 melanoma
EKVX NSCLC = system: EKVX NSCLC
SN12C renal = system: SN12C renal
UO-31 renal = system: UO-31 renal
ACHN renal = system: ACHN renal
CAKI-1 renal = system: CAKI-1 renal
A498 renal = system: A498 renal
CCRF-CEM leukemia = system: CCRF-CEM leukemia
MOLT-4 leukemia = system: MOLT-4 leukemia
SR leukemia = system: SR leukemia
RPMI-8226 leukemia = system: RPMI-8226 leukemia
OVCAR-8 ovarian = system: OVCAR-8 ovarian
OVCAR-5 ovarian = system: OVCAR-5 ovarian
OVCAR-4 ovarian = system: OVCAR-4 ovarian
SK-OV-3 ovarian = system: SK-OV-3 ovarian
IGROV1 ovarian = system: IGROV1 ovarian
OVCAR-3 ovarian = system: OVCAR-3 ovarian
HS 578T breast = system: HS 578T breast
NCI/ADR-RES ovarian = system: NCI/ADR-RES ovarian

Measured: growth

O=C1/C(=C\c2coc3ccccc3c2=O)c2ccccc2N1c1c(Cl)cccc1Cl
active: CAKI-1 renal -7.88%
inactive: SK-MEL-2 melanoma 85.7% | EKVX NSCLC 33.1% | SN12C renal 59.5% | UO-31 renal 42.6% | ACHN renal 54.6% | A498 renal 12.6% | CCRF-CEM leukemia 21.1% | MOLT-4 leukemia 19% | SR leukemia 19.5% | RPMI-8226 leukemia 10.2% | OVCAR-8 ovarian 31.6% | OVCAR-5 ovarian 102% | OVCAR-4 ovarian 49.5% | SK-OV-3 ovarian 74.8% | IGROV1 ovarian 48.7% | OVCAR-3 ovarian 16.8% | HS 578T breast 27.4% | NCI/ADR-RES ovarian 36.1%

O=CN1N=C(c2ccc(Nc3ccnc4cc(Cl)ccc34)cc2)CC1c1ccc(Cl)cc1 (stereo not drawn)
inactive: SK-MEL-2 melanoma 52.1% | EKVX NSCLC 40.5% | SN12C renal 36.1% | UO-31 renal 20.6% | ACHN renal 27.9% | CAKI-1 renal 39.4% | A498 renal 34.6% | OVCAR-8 ovarian 33.1% | OVCAR-5 ovarian 41.9% | OVCAR-4 ovarian 38.1% | IGROV1 ovarian 27.3% | HS 578T breast 28.1%
active: CCRF-CEM leukemia 6.48% | MOLT-4 leukemia 7.23% | SR leukemia -23.3% | RPMI-8226 leukemia 4.55% | SK-OV-3 ovarian 4.28% | OVCAR-3 ovarian -24.1% | NCI/ADR-RES ovarian 0.514%

Oc1c(Cl)cc(Cl)c(Cl)c1Cc1c(O)c(Cl)cc(Cl)c1Cl
active: SK-MEL-2 melanoma -39.1% | EKVX NSCLC -4.03% | SN12C renal 5.01% | UO-31 renal -2.22% | CAKI-1 renal -18.3% | A498 renal -17.3% | CCRF-CEM leukemia 5.78% | RPMI-8226 leukemia 6.95% | OVCAR-8 ovarian 7.43% | HS 578T breast -1.24% | NCI/ADR-RES ovarian 3.82%
inactive: ACHN renal 18.4% | MOLT-4 leukemia 11.1% | SR leukemia 63.9% | OVCAR-5 ovarian 39.4% | OVCAR-4 ovarian 29.5% | SK-OV-3 ovarian 19.1% | IGROV1 ovarian 25.1% | OVCAR-3 ovarian 10.8%

O=C(O)CCC(=O)OC[C@@H](NC(=O)C(Cl)Cl)[C@H](O)c1ccc([N+](=O)[O-])cc1
inactive: SK-MEL-2 melanoma 105% | EKVX NSCLC 106% | SN12C renal 92.9% | UO-31 renal 72% | ACHN renal 88.1% | CAKI-1 renal 89.6% | A498 renal 117% | CCRF-CEM leukemia 89.7% | MOLT-4 leukemia 90.7% | SR leukemia 95.9% | RPMI-8226 leukemia 89.5% | OVCAR-8 ovarian 94.4% | OVCAR-5 ovarian 93.5% | OVCAR-4 ovarian 102% | SK-OV-3 ovarian 107% | IGROV1 ovarian 97.2% | OVCAR-3 ovarian 121% | HS 578T breast 111% | NCI/ADR-RES ovarian 101%

COc1ccc(C2CC(c3ccc(Nc4ccnc5cc(Cl)ccc45)cc3)=NN2C(C)=O)cc1 (stereo not drawn)
active: SR leukemia -9.45%
inactive: SK-MEL-2 melanoma 107% | EKVX NSCLC 55.7% | SN12C renal 76.1% | UO-31 renal 64.7% | ACHN renal 54.8% | CAKI-1 renal 73.2% | A498 renal 56.1% | CCRF-CEM leukemia 47.2% | MOLT-4 leukemia 40.8% | RPMI-8226 leukemia 33.8% | OVCAR-8 ovarian 72.8% | OVCAR-5 ovarian 94.2% | OVCAR-4 ovarian 59% | SK-OV-3 ovarian 101% | IGROV1 ovarian 74.4% | OVCAR-3 ovarian 64.2% | HS 578T breast 62.7% | NCI/ADR-RES ovarian 67.7%

Nc1ccn(C2O[C@H](CO)[C@@H](O)[C@@H]2O)c(=O)n1 (stereo partly drawn)
inactive: SK-MEL-2 melanoma 88.3% | EKVX NSCLC 91.8% | SN12C renal 37.1% | CAKI-1 renal 12.4% | A498 renal 66.8% | MOLT-4 leukemia 13.6% | RPMI-8226 leukemia 64.4% | OVCAR-8 ovarian 34% | OVCAR-5 ovarian 70.1% | OVCAR-4 ovarian 83.4% | SK-OV-3 ovarian 55.6% | IGROV1 ovarian 51.9% | OVCAR-3 ovarian 67.6% | HS 578T breast 107% | NCI/ADR-RES ovarian 34.6%
active: UO-31 renal 1.02% | ACHN renal 0.769% | CCRF-CEM leukemia 6.02% | SR leukemia 9.93%

C/C=C(/C(=C/C)c1ccc(O)cc1)c1ccc(O)cc1
inactive: SK-MEL-2 melanoma 44.9% | EKVX NSCLC 35.7% | SN12C renal 42.8% | UO-31 renal 38.1% | ACHN renal 38.4% | CAKI-1 renal 42.1% | A498 renal 31.4% | CCRF-CEM leukemia 17.1% | MOLT-4 leukemia 34% | SR leukemia 15.5% | OVCAR-8 ovarian 48.3% | OVCAR-5 ovarian 50.1% | OVCAR-4 ovarian 58.6% | SK-OV-3 ovarian 10.7% | IGROV1 ovarian 36.2% | HS 578T breast 25.6% | NCI/ADR-RES ovarian 24.3%
active: OVCAR-3 ovarian -1.49%

Cc1onc(-c2ccccc2Cl)c1C(=O)N[C@@H]1C(=O)N2[C@@H]1SC(C)(C)[C@@H]2C(=O)O
inactive: SK-MEL-2 melanoma 110% | EKVX NSCLC 104% | SN12C renal 103% | UO-31 renal 80.4% | ACHN renal 104% | CAKI-1 renal 96.6% | A498 renal 114% | CCRF-CEM leukemia 96.6% | MOLT-4 leukemia 90.5% | SR leukemia 91.6% | RPMI-8226 leukemia 95.4% | OVCAR-5 ovarian 115% | OVCAR-4 ovarian 110% | SK-OV-3 ovarian 104% | IGROV1 ovarian 101% | OVCAR-3 ovarian 118% | HS 578T breast 114% | NCI/ADR-RES ovarian 109%

COc1cccc2c1C(=O)c1c(O)c3c(c(O)c1C2=O)C[C@@](O)(C(C)=O)C[C@@H]3O[C@H]1C[C@H](N)[C@H](O)[C@H](C)O1
inactive: NCI/ADR-RES ovarian 11.8%
active: SK-MEL-2 melanoma -82% | EKVX NSCLC -25% | SN12C renal 4.49% | UO-31 renal -64.7% | ACHN renal -23.1% | CAKI-1 renal -29.4% | A498 renal -72.7% | CCRF-CEM leukemia -25.1% | MOLT-4 leukemia -17.8% | SR leukemia -5.17% | RPMI-8226 leukemia -22.9% | OVCAR-8 ovarian -6.3% | OVCAR-5 ovarian 2.15% | OVCAR-4 ovarian -16.8% | SK-OV-3 ovarian 7.97% | IGROV1 ovarian -10.2% | HS 578T breast -17.6%

C#C[C@]1(O)CCC2C3CCc4cc(O)ccc4C3CC[C@@]21C (stereo partly drawn)
active: SR leukemia 8.3% | HS 578T breast 4.63%
inactive: SK-MEL-2 melanoma 18.5% | EKVX NSCLC 31.6% | SN12C renal 52.3% | UO-31 renal 55.7% | ACHN renal 60.4% | CAKI-1 renal 45.3% | A498 renal 49.2% | CCRF-CEM leukemia 39% | MOLT-4 leukemia 23.4% | RPMI-8226 leukemia 28.4% | OVCAR-5 ovarian 78.1% | OVCAR-4 ovarian 66.8% | SK-OV-3 ovarian 43% | IGROV1 ovarian 55.2% | OVCAR-3 ovarian 16.1% | NCI/ADR-RES ovarian 13.5%

CC1C(=O)NC2=Nc3ccccc3C(=O)NN21 (stereo not drawn)
inactive: SK-MEL-2 melanoma 96% | EKVX NSCLC 88.3% | SN12C renal 99.7% | UO-31 renal 64% | ACHN renal 93.8% | CAKI-1 renal 94.5% | A498 renal 116% | CCRF-CEM leukemia 97.3% | MOLT-4 leukemia 94.3% | SR leukemia 91.3% | RPMI-8226 leukemia 90.3% | OVCAR-8 ovarian 99.7% | OVCAR-5 ovarian 96.5% | OVCAR-4 ovarian 107% | SK-OV-3 ovarian 105% | IGROV1 ovarian 79.6% | OVCAR-3 ovarian 116% | HS 578T breast 108% | NCI/ADR-RES ovarian 103%

O=C1CSC(c2ccccc2O)N1c1nnc(Cn2ccnc2)o1 (stereo not drawn)
active: CAKI-1 renal -37.5%
inactive: SK-MEL-2 melanoma 90.3% | EKVX NSCLC 81.5% | SN12C renal 66.1% | UO-31 renal 32.9% | ACHN renal 53.6% | A498 renal 99.5% | CCRF-CEM leukemia 34% | MOLT-4 leukemia 48.6% | SR leukemia 43.9% | RPMI-8226 leukemia 36.1% | OVCAR-8 ovarian 58.8% | OVCAR-5 ovarian 97.2% | OVCAR-4 ovarian 64.4% | SK-OV-3 ovarian 74.2% | IGROV1 ovarian 67.7% | OVCAR-3 ovarian 37.8% | HS 578T breast 80.6% | NCI/ADR-RES ovarian 26%

COc1cc(/C=C2\CN(C)CC3=C2Nc2nc(SC)[nH]c(=O)c2C3c2cc(OC)c(OC)c(OC)c2)cc(OC)c1OC (stereo not drawn)
inactive: SK-MEL-2 melanoma 71.8% | EKVX NSCLC 83.7% | SN12C renal 24.2% | UO-31 renal 52.4% | ACHN renal 39.2% | CAKI-1 renal 14.5% | A498 renal 95.9% | OVCAR-5 ovarian 101% | OVCAR-4 ovarian 75.9% | SK-OV-3 ovarian 87.9% | IGROV1 ovarian 30.8% | OVCAR-3 ovarian 15.7% | HS 578T breast 36.3%
active: CCRF-CEM leukemia -0.341% | MOLT-4 leukemia 0.96% | SR leukemia -2.83% | RPMI-8226 leukemia 8.36% | OVCAR-8 ovarian 1.09% | NCI/ADR-RES ovarian -7.05%

CCN1CC2=C(Nc3nc(SC)[nH]c(=O)c3C2c2cc(OC)c(OC)c(OC)c2)/C(=C/c2cc(OC)c(OC)c(OC)c2)C1 (stereo not drawn)
inactive: SK-MEL-2 melanoma 117% | EKVX NSCLC 87.3% | SN12C renal 95.9% | UO-31 renal 106% | ACHN renal 87.9% | CAKI-1 renal 108% | A498 renal 104% | CCRF-CEM leukemia 84.7% | MOLT-4 leukemia 82.5% | SR leukemia 82.5% | RPMI-8226 leukemia 96.7% | OVCAR-8 ovarian 94% | OVCAR-5 ovarian 106% | OVCAR-4 ovarian 95.9% | SK-OV-3 ovarian 110% | IGROV1 ovarian 120% | OVCAR-3 ovarian 116% | NCI/ADR-RES ovarian 105%

NC(=NCCCCCCN=C(N)/N=C(\N)Nc1ccc(Cl)cc1)/N=C(\N)Nc1ccc(Cl)cc1
active: SK-MEL-2 melanoma -31.8% | SN12C renal 5.89% | SK-OV-3 ovarian 2.57% | IGROV1 ovarian -24.1%
inactive: EKVX NSCLC 23.9% | UO-31 renal 46.6% | ACHN renal 20.5% | CAKI-1 renal 10.3% | A498 renal 11.1% | CCRF-CEM leukemia 12.5% | MOLT-4 leukemia 21.2% | SR leukemia 25.1% | RPMI-8226 leukemia 28.4% | OVCAR-8 ovarian 17.6% | OVCAR-5 ovarian 28.7% | OVCAR-4 ovarian 21.4% | HS 578T breast 18.1% | NCI/ADR-RES ovarian 46.8%

CC12CCC3C(=CCc4cc(O)ccc43)C1CCC2=O (stereo not drawn)
inactive: SK-MEL-2 melanoma 119% | EKVX NSCLC 72.3% | SN12C renal 97.5% | UO-31 renal 76% | ACHN renal 93.1% | CAKI-1 renal 92.6% | A498 renal 102% | CCRF-CEM leukemia 95.5% | MOLT-4 leukemia 85.4% | SR leukemia 97.6% | RPMI-8226 leukemia 87.8% | OVCAR-8 ovarian 101% | OVCAR-5 ovarian 102% | OVCAR-4 ovarian 107% | SK-OV-3 ovarian 115% | IGROV1 ovarian 107% | OVCAR-3 ovarian 111% | HS 578T breast 104% | NCI/ADR-RES ovarian 102%

Reference: PubChem BioAssay (NCI)
